According to PubChem BioAssay AID485346 (Sanford-Burnham Center for Chemical Genomics, 2010):
Out of some 330,000 compounds screened, about 10,000 (3%) were called active. Shown is part of a subset that was picked to be rich in actives. Unmarked numbers belong to inactive results.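 Rule for the calls: active = inhibition of at least 50% at 8 µM in the primary screen; inactive = the rest.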

Target: Protein Mdm4 (Homo sapiens) + E3 ubiquitin-protein ligase Mdm2 (Homo sapiens) (UniProt O15151+Q00987)
Test: disruptors of Mdm2/MdmX RING complex – cell-based, luminescence, split luciferase, SaOS-2, uHTS, primary screen (AID 485346)
Settings: SaOS-2 split-luciferase Mdm2/MdmX complementation, at 8 µM, active compounds read high

Protein Mdm4 (Homo sapiens) + E3 ubiquitin-protein ligase Mdm2 (Homo sapiens), sequence (O15151 whole entry, looked up): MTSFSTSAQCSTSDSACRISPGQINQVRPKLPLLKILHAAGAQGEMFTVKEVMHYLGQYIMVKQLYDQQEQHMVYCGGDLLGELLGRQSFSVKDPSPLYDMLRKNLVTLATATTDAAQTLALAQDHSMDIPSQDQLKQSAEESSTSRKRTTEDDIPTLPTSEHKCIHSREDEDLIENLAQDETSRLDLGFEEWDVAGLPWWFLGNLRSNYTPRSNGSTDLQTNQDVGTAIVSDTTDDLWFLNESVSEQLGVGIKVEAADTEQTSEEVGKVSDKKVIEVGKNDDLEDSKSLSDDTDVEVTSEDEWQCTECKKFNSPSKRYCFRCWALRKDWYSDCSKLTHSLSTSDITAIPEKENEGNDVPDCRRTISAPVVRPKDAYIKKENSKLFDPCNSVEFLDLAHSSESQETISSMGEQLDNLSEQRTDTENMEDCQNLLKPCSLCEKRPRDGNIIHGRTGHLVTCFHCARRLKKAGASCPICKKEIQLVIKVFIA
Protein Mdm4 (Homo sapiens) + E3 ubiquitin-protein ligase Mdm2 (Homo sapiens), sequence (Q00987 whole entry, looked up): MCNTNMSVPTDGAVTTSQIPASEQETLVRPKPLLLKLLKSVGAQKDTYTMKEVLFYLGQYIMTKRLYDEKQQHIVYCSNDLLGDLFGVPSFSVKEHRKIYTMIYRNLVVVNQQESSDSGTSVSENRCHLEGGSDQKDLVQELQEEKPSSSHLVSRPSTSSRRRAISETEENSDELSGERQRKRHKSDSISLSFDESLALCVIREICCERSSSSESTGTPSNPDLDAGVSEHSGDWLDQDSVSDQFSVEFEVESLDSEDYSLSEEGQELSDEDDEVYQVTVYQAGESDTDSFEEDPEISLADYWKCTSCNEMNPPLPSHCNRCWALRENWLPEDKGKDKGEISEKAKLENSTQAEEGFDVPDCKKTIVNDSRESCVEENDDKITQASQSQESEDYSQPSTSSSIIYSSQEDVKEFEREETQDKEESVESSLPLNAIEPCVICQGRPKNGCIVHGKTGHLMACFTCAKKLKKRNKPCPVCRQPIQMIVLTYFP

Row | SMILES | inhibition
1 | CSc1ccccc1NC(=O)COC(=O)CCCOc1ccc(C)cc1 | 2.26%
2 | O=C1CC(N2CCN(C(c3ccccc3)c3ccccc3)CC2)C(=O)N1 (stereo not drawn) | 28.3%
3 | C[C@@H](C(=O)N1CCNCC1)n1cc(CCC(=O)O)nn1 | 3.92%
4 | O=C(CN1CCC(NC(=O)C2CC2)CC1)Nc1ccccc1[N+](=O)[O-] | 15.4%
5 | CCOc1cc(NC(=S)NCc2ccco2)c(OCC)cc1NC(=O)c1ccco1 | 9.15%
6 | CSCC[C@H](NC(=O)NCc1cccs1)C(=O)O | 3.11%
7 | Cc1cccc2cc(CN(Cc3cccs3)C(=S)NCc3ccco3)c(=O)[nH]c12 | 19.1%
8 | CCCc1nc2oc3c(OCC)ncnc3c2c2c1COC(C)(C)C2 | -1.2%
9 | O=C(Nc1ccnn1C1CCN(C/C=C/c2ccc(F)cc2)CC1)C1CCCC1 | 22.3%
10 | Cc1ccc(CSc2nc3[nH]ncc3c(=O)[nH]2)cc1 | -38.4%
11 | COc1cc(SC)ccc1C(=O)Nc1nc(C)cs1 | 70.4% (active)
12 | CSc1nc(N)c(C#N)c(-c2ccccc2Cl)c1C#N | 58.4% (active)
13 | CC(=O)N1CCC(N(C(=O)Nc2ccc(Cl)cc2)C(C)C)CC1 | -29%
14 | O=C(Nc1ccc(C(=O)N2CCOCC2)cc1)Nc1cccc(C(F)(F)F)c1 | 54.6% (active)
15 | CC(=O)/C(=N\Nc1ccc(Cl)cc1Cl)Sc1cccc2cccnc12 | 63.2% (active)
16 | COc1ccc(CNS(=O)(=O)c2ccc(-c3cnc(C4CC4)o3)cc2)cc1 | 15.3%
17 | O=C(Nc1ccccc1Cl)/C(Cl)=C(\Cl)S(=O)c1ccccc1 (stereo not drawn) | 93.6% (active)
18 | CCN(c1ccccc1)S(=O)(=O)c1ccc(C(=O)Nc2nccs2)cc1 | -12.4%
19 | COC(=O)C1CCN(C(=O)COC(=O)c2cc(S(=O)(=O)N3CCOCC3)ccc2C)CC1 | 1.32%
20 | Cc1nnc(N/N=C/c2ccccn2)[nH]c1=O | 78.6% (active)
21 | CCCn1c(N)c(C(=O)CSc2nnc3n2CCCCC3)c(=O)[nH]c1=O | 2.64%
22 | Cc1oc2c(c1C(=O)N1CCOCC1)C(=O)c1ccccc1C2=O | 53.6% (active)
23 | Cc1ccc(N(Cc2ccc(C(=O)Nc3ccccc3C(=O)NCc3ccco3)cc2)S(C)(=O)=O)cc1C | 38.7%
24 | Cc1cccc(NC(=O)c2nc[nH]c2C(=O)NCC(=O)OCc2ccccc2)c1 | 10.4%

Row | SMILES | inhibition
25 | Cc1ccc(C(=O)/C=C/c2c(C)nn(-c3ccccc3)c2Cl)cc1 | 7.37%
26 | O=C(NC1Cc2ccccc2C1)c1cc(COc2cccc(C(F)(F)F)c2)on1 | 26.2%
27 | COc1ccc(C/C(N)=N/OC(=O)c2ccco2)cc1OC | 6.65%
28 | CC1=C(C(=O)OC2CCCCC2)C(c2cccnc2)n2ncnc2N1 (stereo not drawn) | 18.3%
29 | C/C(=N\NC(=S)NCc1ccccc1)c1ccc(Cl)cc1 | 12.3%
30 | CS(=O)(=O)N(CC(O)Cn1c2ccccc2c2ccccc21)c1cccc2ccccc12 (stereo not drawn) | 64.1% (active)
31 | C=CC[C@@H](CC(=O)N[C@H](CO)Cc1ccccc1)C(=O)N[C@@H](COC(=O)[C@@H](CC=C)Cc1ccc(F)cc1)Cc1c[nH]c2ccccc12 | 16.4%
32 | COC(=O)c1cc(NC(=O)c2nn(C)c(=O)c3ccccc23)cc(C(=O)OC)c1 | 51.2% (active)
33 | CC(=O)Nc1ccc(S(=O)(=O)NCC(=O)OCc2cc(=O)oc3ccc4ccccc4c23)cc1 | -8.78%
34 | C[C@H](CO)N1C[C@H](C)[C@@H](CN(C)S(=O)(=O)c2ccc(F)cc2)Oc2ccc(NC(=O)CCC(F)(F)F)cc2C1=O | -5.06%
35 | Cn1c(=O)n(C)c2cc(/C=N/NC(=O)c3cccc(Br)c3)ccc21 | 19.4%
36 | COc1ccc(CN2CN(C3CCCC3)CSC2=S)cc1 | 34.2%
37 | O=C(NCc1ccccc1)C1C(=O)N(Cc2ccccc2)C(=O)C1C1(O)CCCC1 (stereo not drawn) | 13%
38 | Cc1ccc(C(=O)NNC(=O)c2ccc3c(c2)OCCO3)cc1 | -59.9%
39 | Cc1ccc(-n2cnc3ncnc(-c4ccccc4)c32)cc1 | 6.32%
40 | CCN(CC(=O)Nc1ccc(NC(C)=O)cc1)C(=O)C1CC(=O)N(Cc2ccc(C)cc2)C1 (stereo not drawn) | -26.3%
41 | CN(c1ccccc1)S(=O)(=O)c1cc(C(=O)OCC(=O)N2CCN(C(=O)c3ccco3)CC2)ccc1Cl | 15.6%
42 | COc1ccc(S(=O)(=O)Nc2ccc3c(c2)OCO3)cc1Cl | 8.27%
43 | COc1ccc(Br)cc1C(=O)NC(=S)Nc1cc(-c2nc3ccccc3[nH]2)ccc1C | 81.4% (active)
44 | O=c1c2ccccc2[nH]c(=S)n1CCN1CCC(=C(c2ccc(F)cc2)c2ccc(F)cc2)CC1 | -6.96%
45 | NS(=O)(=O)c1cccc(NC(=O)COC(=O)c2cc([N+](=O)[O-])ccc2N2CCCC2)c1 | 17.6%
46 | CCOCCCNC(=O)C(NC(=O)c1ccc(=O)[nH]c1)c1ccc(Cl)cc1 (stereo not drawn) | -20.6%
47 | O=C(NN=C1CCC(=NNC(=O)c2cccnc2)CC1)c1cccnc1 | -0.152%
48 | C/C(=N\NC(=O)OC(C)(C)C)c1ccc[nH]1 | -29.2%

Row | SMILES | inhibition
49 | CCCCN1C(=S)NC[C@@H]1C(C)CC (stereo partly drawn) | -2.44%
50 | C=CCNC(=O)/C(=C\c1cccc([N+](=O)[O-])c1)NC(=O)c1ccccc1 | 22.1%
51 | CC1(C)Cc2c(sc3nc(SCC(=O)NCc4ccccc4)n(-c4ccccc4)c(=O)c23)CS1 | -3.67%
52 | CN(Cc1cccs1)C(=O)Cc1c[nH]c2ccccc12 | -16.7%
53 | COc1ccc(/C=N/NC(=O)c2cc(-c3cccc(C)c3)nc3ccccc23)cc1O | 34.6%
54 | COc1ccc(/C=C2\SC(=S)N(CCCC(=O)NC3CCCC3)C2=O)cc1OC | 42.6%
55 | CC1CC(C)CN(C(=O)CSc2ccsc2[N+](=O)[O-])C1 (stereo not drawn) | -7.54%
56 | COc1ccccc1CNC(=O)CCCN1C(=O)NC2(CCCC2)C1=O | 20.4%
57 | COc1ccc(-c2n[nH]c(C)c2-c2ccccc2OC)c(O)c1 | 38.6%
58 | Cc1ccc(-n2c(SCC(=O)NCc3ccc4c(c3)OCO4)nnc2-c2cccnc2)c(C)c1 | 1.7%
59 | Oc1c(CN2CCCC2)cc(COCc2ccccc2)c2cccnc12 | 75.7% (active)
60 | COc1ccc(CN2C(=O)CC(Cc3ccc(C)cc3)C2=O)cc1OC (stereo not drawn) | 5.73%
61 | O=C(/C(=C/c1cccc(Cl)c1)c1nc2ccccc2[nH]1)c1ccccc1 | 100% (active)
62 | NC(=O)C1CCN(C(=O)c2ccc(F)c(S(=O)(=O)N3CCOCC3)c2)CC1 | -40.7%
63 | O=C(COc1ccccc1[N+](=O)[O-])N/N=C/c1ccc[nH]1 | 3.97%
64 | O=S(=O)(NCC1CN(S(=O)(=O)c2ccc3c(c2)OCCO3)C1)c1c(F)cccc1F | -1.76%
65 | NC(=O)c1nsc(C(=O)N(CCCN2CCOCC2)C(C(=O)NC2CCCCC2)c2ccc(Cl)cc2)c1N (stereo not drawn) | -0.899%
66 | CN(C)CCCn1c(=O)n(Cc2ccccc2)c(=O)c2c3c(sc21)CCCCC3 | 61.8% (active)
67 | O=C(c1cccc(S(=O)(=O)N2CCCC2)c1)N(Cc1ccco1)C1CCS(=O)(=O)C1 (stereo not drawn) | 10.9%
68 | CC1O[C@@H](OC2C(O)C(C)O[C@H](OC(=O)[C@]34CCC(C)(C)C[C@H]3C3=CCC5[C@@]6(C)CC(O)C(O[C@@H]7OC(CO)C(O)[C@@H](O)[C@@H]7O)[C@@](C)(C(=O)O)C6CC[C@@]5(C)[C@]3(CO)CC4)C2O[C@H]2OC(C)[C@@H](O[C@@H]3OCC(O[C@@H]4OC(CO)C(O)[C@H](O)C4O)[C@@H](O)[C@@H]3O)[C@H](O)C2O)C(O)C(O)C1O (stereo partly drawn) | -20.6%
69 | CCS(=O)(=O)NCCc1ccc(OC)c(OC)c1 | 18.8%
70 | C=CCN1C(=O)C(O)(CC(=O)c2ccccn2)c2ccccc21 (stereo not drawn) | -5.9%
71 | N#CC1=C(N)Oc2cc(O)ccc2C1C1CCCCC1 (stereo not drawn) | 64.7% (active)
72 | N#CC1(NC(=O)COC(=O)CSc2ccc(F)cc2)CCCCC1 | 6.22%

Row | SMILES | inhibition
73 | O=C1NC(c2cc3c(cc2Cl)OCO3)Oc2ccccc21 (stereo not drawn) | 2.99%
74 | O=C(Nc1nnc(-c2ccccc2F)s1)c1ccccc1F | 54.1% (active)
75 | COc1ccc(C(O)(C2CCCCC2)C(CN2CCCC2)c2ccccc2)cc1 (stereo not drawn) | 33.8%
76 | CCOC(=O)COn1c(=O)c(-c2ccc(OCC)cc2)[n+]([O-])c2ccccc21 | -23.1%
77 | CC(=NC1CCN(Cc2ccccc2)CC1)c1c(O)[nH]c(=O)[nH]c1=O | 10.7%
78 | COc1cccc(-n2c(SCC(=O)NC3CCCCC3)nc3n[nH]c(C)c3c2=N)c1 | 53.3% (active)
79 | CC(C)C1C2=C(CC(C)(C)CC2=O)ON1c1ccccc1 (stereo not drawn) | 16.1%
80 | O=C(NNc1c2ccccc2nc2ccccc12)c1cc2ccccc2cc1O | 35.2%
81 | CCCNc1c(N)c(=O)c1=O | 12.6%
82 | COc1ccc(CCNC(=O)/C(C#N)=C2\N=C(NC(=O)c3cccs3)c3ccccc32)cc1 | -11.7%
83 | Cc1ccc(C)c(NC(CC(=O)c2ccccc2)C(=O)OCC(=O)c2cccs2)c1 (stereo not drawn) | -9.67%
84 | CCc1nc(C)cn1S(=O)(=O)c1cc([N+](=O)[O-])ccc1Cl | 66.2% (active)
85 | Cc1nc(-c2ccccc2)cn2c1nc1ccccc12 | 14.8%
86 | CSc1ncc(Sc2ccccc2)c(C(=O)O)n1 | 8.72%
87 | COc1ccc(C(CCN(Cc2ccc(OC)c(OC)c2)C(=O)CCl)c2ccccc2)cc1 (stereo not drawn) | 100% (active)
88 | COc1ccc(C(=O)Cc2cnn(-c3ccccc3)c2)c(O)c1 | -156%
89 | COC(=O)c1c(NC(=O)COc2ccc(Cl)cc2Cl)sc2c1CC(C)(C)NC2(C)C | 100% (active)
90 | COc1ccc(N(C)C(=O)CCS(=O)(=O)c2cccc3nsnc23)cc1 | -8.48%
91 | COc1ccc2nc(/N=C(\N)NC(=O)Nc3ccccc3)nc(C)c2c1 | 29%
92 | CCN(CCCNC(=O)CCn1c(=O)[nH]c2ccsc2c1=O)c1ccccc1 | 0.795%
93 | O=C(c1ccc(Cl)cc1)N1N=C(c2ccccn2)CC1(O)C(F)(F)F (stereo not drawn) | 53% (active)
